Experimental data as given in PubChem BioAssay (NCATS).
Several values for one entry are separate records, joined by “and”; a condition that tells them apart may be missing. Identical values can stand only once. Records with an inconclusive call do not appear. Entries that show only a call come without a potency. A structure can be active in one record and inactive in another. Activity calls are given as the source filed them. Calls come from the whole dose curve; as a rule, active = well fitted curve in the direction sought with a large enough effect; inconclusive = small, poorly fitted or top-dose-only effect, or another doubt; inactive = no such curve, though single readings can be large; an effect the other way counts as inactive or inconclusive.

What was measured:
[1] = biological target: Glutathione peroxidase 1 (Homo sapiens) (UniProt P07203); experiment: Primary qHTS Assay for Inhibitors of Recombinant Selenoprotein Glutathione Peroxidase 1 (GPX1) (AID 1845191); note: nearly all actives have a fitted effect of over 65% in size; note: potency is the fitted concentration of half-maximal effect
Summary of the method: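 NADPH consumption tracked by fluorescence at 340/450 nm between t=0 and t=15 min, room temperature. Final mix: 10 nM GPX1, 100 nM glutathione reductase, 1 mM GSH, 0.5 mM NADPH, 0.5 mM cumene hydroperoxide, 0.01% BSA; 30 min compound–enzyme preincubation.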

[2] = biological target: Phospholipid hydroperoxide glutathione peroxidase GPX4 (Homo sapiens) (UniProt P36969); experiment: Primary qHTS Assay for Inhibitors of Recombinant Selenoprotein Glutathione Peroxidase 4 (GPX4) (AID 1845192); note: nearly all actives have a fitted effect of over 65% in size
Summary of the method: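 NADPH consumption followed by fluorescence at 340/450 nm, t=0 and after 15 min at room temperature. Reaction started with cumene hydroperoxide (0.5 mM final) after 30 min compound–GPX4 preincubation; final 200 nM GPX4, 100 nM GR, 1 mM GSH, 0.5 mM NADPH.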

[3] = Quantitative High-Throughput drug screen in 47 multiple myeloma cell lines against the NCATS MIPE library collection: Delta47_JCRB cell viability assay (AID 1918925; note: potency is the fitted concentration of half-maximal effect; nearly all actives have a fitted effect of over 45% in size)
Summary of the method: (§1)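 We plated 500 myeloma cells per well, pinned in MIPE 4.0 compounds, and incubated for 48 hours at 37C. ATP was then quantified with CellTiter-Glo, with DMSO and media-only wells defining 100% and 0%.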

[4] = Quantitative High-Throughput drug screen in 47 multiple myeloma cell lines against the NCATS MIPE library collection: EJM_DSMZ cell viability assay (AID 1918926; note: nearly all actives have a fitted effect of over 30% in size; note: potency is the fitted concentration of half-maximal effect)
Summary of the method: as §1

[5] = Quantitative High-Throughput drug screen in 47 multiple myeloma cell lines against the NCATS MIPE library collection: AMO1_DSMZ cell viability assay (AID 1918927; note: nearly all actives have a fitted effect of over 30% in size; note: potency is the fitted concentration of half-maximal effect)
Summary of the method: as §1

[6] = Quantitative High-Throughput drug screen in 47 multiple myeloma cell lines against the NCATS MIPE library collection: ARP1_JJKsccF8 cell viability assay (AID 1918928; note: nearly all actives have a fitted effect of over 40% in size; note: potency is the fitted concentration of half-maximal effect)
Summary of the method: (§2)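 Viability screen: myeloma cells (500/well) incubated 48 h at 37 °C, humidified 5% CO2, with pinned library compounds; CellTiter-Glo added, luminescence read; DMSO wells set 100%, medium-only wells 0%.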

[7] = Quantitative High-Throughput drug screen in 47 multiple myeloma cell lines against the NCATS MIPE library collection: ARD_JJKsccE7 cell viability assay (AID 1918929; note: potency is the fitted concentration of half-maximal effect)
Summary of the method: as §1

[8] = Quantitative High-Throughput drug screen in 47 multiple myeloma cell lines against the NCATS MIPE library collection: Karpas620_DSMZ cell viability assay (AID 1918959); note: nearly all actives have a fitted effect of over 30% in size; note: potency is the fitted concentration of half-maximal effect
Summary of the method: (§3)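 Myeloma cells (500 per well) were exposed to MIPE 4.0 compounds by pin transfer and incubated 48 hours at 37C, 5% CO2. Viability was read as ATP by CellTiter-Glo luminescence, normalised to DMSO (100%) and media-only (0%) wells.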

[9] = Quantitative High-Throughput drug screen in 47 multiple myeloma cell lines against the NCATS MIPE library collection: KHM11_PLB cell viability assay (AID 1918962); note: nearly all actives have a fitted effect of over 35% in size; note: potency is the fitted concentration of half-maximal effect
Summary of the method: as §3

[10] = Quantitative High-Throughput drug screen in 47 multiple myeloma cell lines against the NCATS MIPE library collection: JIM1_ECACC cell viability assay (AID 1918964; note: potency is the fitted concentration of half-maximal effect)
Summary of the method: as §1

[11] = Quantitative High-Throughput drug screen in 47 multiple myeloma cell lines against the NCATS MIPE library collection: JJN3_DSMZ cell viability assay (AID 1918966; note: nearly all actives have a fitted effect of over 50% in size; note: potency is the fitted concentration of half-maximal effect)
Summary of the method: as §1

[12] = Quantitative High-Throughput drug screen in 47 multiple myeloma cell lines against the NCATS MIPE library collection: FR4_PLB cell viability assay (AID 1918924; note: nearly all actives have a fitted effect of over 35% in size; note: potency is the fitted concentration of half-maximal effect)
Summary of the method: as §3

[13] = Quantitative High-Throughput drug screen in 47 multiple myeloma cell lines against the NCATS MIPE library collection: KMM1_JCRB cell viability assay (AID 1918960); note: nearly all actives have a fitted effect of over 30% in size; note: potency is the fitted concentration of half-maximal effect
Summary of the method: as §2

[14] = Quantitative High-Throughput drug screen in 47 multiple myeloma cell lines against the NCATS MIPE library collection: JIM3_ECACC cell viability assay (AID 1918963; note: nearly all actives have a fitted effect of over 35% in size; note: potency is the fitted concentration of half-maximal effect)
Summary of the method: as §3

[15] = Quantitative High-Throughput drug screen in 47 multiple myeloma cell lines against the NCATS MIPE library collection: INA6_PLB cell viability assay (AID 1918965; note: nearly all actives have a fitted effect of over 55% in size; note: potency is the fitted concentration of half-maximal effect)
Summary of the method: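 CellTiter-Glo ATP luminescence gave viability after 48 h compound treatment at 37C of 500 multiple myeloma cells per well. Normalisation used DMSO-only wells as 100% and media-only wells as 0% viability; primary qHTS of approved and investigational drugs.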

Glutathione peroxidase 1 (Homo sapiens), sequence (P07203 whole entry, looked up): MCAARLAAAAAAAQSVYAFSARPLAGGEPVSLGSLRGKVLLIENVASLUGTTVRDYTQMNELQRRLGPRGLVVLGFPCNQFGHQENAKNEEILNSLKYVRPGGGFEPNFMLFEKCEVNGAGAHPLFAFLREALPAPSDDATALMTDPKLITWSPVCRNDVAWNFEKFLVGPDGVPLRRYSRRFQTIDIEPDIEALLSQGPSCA
Phospholipid hydroperoxide glutathione peroxidase GPX4 (Homo sapiens), sequence (P36969 whole entry, looked up): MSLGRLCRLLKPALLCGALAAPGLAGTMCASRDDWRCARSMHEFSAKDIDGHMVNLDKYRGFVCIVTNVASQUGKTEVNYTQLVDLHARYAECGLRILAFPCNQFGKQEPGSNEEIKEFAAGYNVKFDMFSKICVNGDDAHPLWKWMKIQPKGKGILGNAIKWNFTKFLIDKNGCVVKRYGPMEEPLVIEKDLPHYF

Compound | Potency [1] | Potency [2] | Potency [3] | Potency [4] | Potency [5] | Potency [6] | Potency [7] | Potency [8] | Potency [9] | Potency [10] | Potency [11] | Potency [12] | Potency [13] | Potency [14] | Potency [15]
Nc1ncnc2c1nc(Cl)n2[C@@H]1O[C@H](CO)[C@@H](O)[C@@H]1O | inactive | inactive | 23.5 µM (active) | 18.7 µM (active) | 2.35 µM (active) | 13.2 µM (active) | 14.8 µM (active) | 14.8 µM (active) | 6.62 µM (active) | 16.6 µM (active) | 16.6 µM (active) |  |  |  | 
Cc1cnc(C(=O)O)c[n+]1[O-] | inactive | inactive |  | inactive | inactive |  | inactive | inactive | inactive |  |  | inactive | inactive | inactive | inactive
CCOC(CN1C(=O)[C@](CC(=O)Nc2ccc(C)cc2)(NC(=O)Nc2ccc(C)cc2)c2ccccc21)OCC | inactive | inactive |  | inactive |  |  |  | 16.6 µM (active) |  |  |  |  |  |  | 23.5 µM (active)
CC(C)(Cc1ccc2ccccc2c1)NC[C@@H](O)COc1cccc(Cl)c1C#N | inactive | inactive |  | inactive | inactive | inactive | inactive |  |  |  | 5.9 µM (active) | inactive | inactive | inactive | inactive
CC(C)C[C@H](CC(=O)O)C(=O)N[C@@H](Cc1c[nH]c2ccccc12)C(=O)N[C@@H](C)c1ccccc1 | inactive | inactive |  | inactive | inactive | inactive |  | inactive | inactive |  | inactive |  |  | inactive | 
CC(=O)Oc1cc2c(s1)CCN(C(C(=O)C1CC1)c1ccccc1F)C2 (configuration not stated) | 16.1 µM (active) and inactive and 20.2 µM (active) | inactive |  |  | 1.87 µM (active) | 1.32 µM (active) |  | 1.18 µM (active) |  |  |  |  |  |  | 
N#CC1(c2ccc(NC(=O)c3cccnc3NCc3ccncc3)cc2)CCCC1 | inactive | inactive |  | inactive | inactive | inactive | inactive | inactive | inactive | inactive |  |  | inactive | inactive | 18.7 µM (active)
CC(C(=O)O)c1ccc(-c2ccccc2)c(F)c1 (configuration not stated) | inactive | inactive |  | 13.2 µM (active) |  |  | inactive | inactive |  | inactive |  | inactive | inactive |  | 18.7 µM (active)
Clc1cc(Cl)cc(CNc2ncncc2-c2ccc3c(c2)OCO3)c1 | inactive | inactive | 11.8 µM (active) |  | 7.43 µM (active) |  | 16.6 µM (active) |  |  |  |  | 14.8 µM (active) |  | 16.6 µM (active) | 16.6 µM (active)
O=c1cc(N2CCOCC2)oc2c(-c3cccc4c3sc3ccccc34)cccc12 | inactive | inactive |  |  | 5.26 µM (active) |  | 11.8 µM (active) | 16.6 µM (active) | 5.9 µM (active) | 2.96 µM (active) | 14.8 µM (active) | 20.9 µM (active) |  | 3.32 µM (active) | 
COc1cccc2c1CCCC2CCCN1CCN(C2CCCCC2)CC1 (configuration not stated) | inactive | inactive | 16.6 µM (active) |  | 23.5 µM (active) | 18.7 µM (active) |  |  | 18.7 µM (active) |  | 20.9 µM (active) | 23.5 µM (active) | 18.7 µM (active) | 23.5 µM (active) | 16.6 µM (active)
CN1[C@@H]2CCC[C@@H]1CC(NC(=O)c1nn(C)c3ccccc13)C2 (some centres not stated) | inactive | inactive |  | inactive | inactive |  |  | inactive | inactive |  |  | inactive | inactive | inactive | inactive
